Where “and” joins values, the source holds several entries; their conditions need not be identical. Equal values may be shown once. About 83,000 compounds went through this panel and 20% of them were active in at least one assay; those are over-represented in the sample as a whole.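 Each cell line was grown in a 96-well plate and treated with one concentration of compound for 48 hours. Values below 10 were considered active.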 Values without a mark were called inactive. Calls of active or inactive are those of the source.

For the experiment, the system named is ACHN renal. Nature of the experiment: NCI-60 one-dose screen, 48 h (100 = growth as untreated, 0 = no growth, -100 = all killed). To be noted: 10 µM unless noted. As to the method:
Growth inhibition of the ACHN human tumor cell line is measured as a screen for anti-cancer activity. Cells are grown in 96 well plates and exposed to the test compound for 48 hours. Compounds are tested at a single concentration, which is 10^-5 M for most compounds. The reported endpoint is percent growth (GI% or GIPRCNT), where numbers from 0 - 100% represent growth inhibition, and numbers from -100% - 0 represent cell death. For example, a value of 40 represents 60% growth inhibition. A value of 0 means no net growth occurred over the course of the experiment. A value of -40 indicates 40% of cells at the beginning of the experiment died by the end of the experiment. A value of -100 means all cells are dead at the end of the experiment.
NCI-60 Human Tumor Cell Lines Screen was performed using the standard one-dose NCI protocol, which is described in more detail at https://dtp.cancer.gov/discovery_development/nci-60/default.htm.
Compounds with GIPRCNT values below 10 were considered active. Activity score was based on GIPRCNT using the following formula: […]
Score is 0 for GIPRCNT values of 100 or above, 50 for GIPRCNT values of 0, and 100 for GIPRCNT values of -100.
In the case of `O=C1/C(=C/c2ccccc2[N+](=O)[O-])Cc2ccccc21`, the growth is -23.9% (active) and -43.3% (active).
As for `COC(=O)/C=C1/SC(N2N=C(c3cccs3)CC2c2ccc(F)cc2)=NC1=O` (stereo not given), the figure is 74.4%.
In the case of `CCNC(=S)n1nc(SC)c(C(=O)OCC)c1N`, the growth is 96.7%.
For the molecule `N#Cc1ccccc1OCC(=O)Nc1nc2c(s1)COc1ccccc1-2`, the growth was 102%.
Turning to `Nc1ccc(S(=O)(=O)c2ccc(N)cc2)cc1`, the growth was 96.9% and 110%.
As for `COc1ccc(-c2cc(=O)c3c(O)cc(O)cc3o2)cc1`, the figure is 97.5% and 97.2%.
In the case of `C#CCn1cnc2cnc(Nc3cccc(NC(=O)CCl)c3)nc21` it was -39.9% [6.25 µM] (active).
In the case of `CN(Cc1ccccc1)c1nc(Cl)c(C2CC(c3ccc4c(c3)OCO4)=NN2c2cc(Cl)cc(Cl)c2)s1` (stereo not given) it was 97%; in that of `CC1=C2[C@@H](CC1)[C@]1(C)O[C@@](C(C)C)(C[C@H]1OC(=O)CO)[C@H]2OC(=O)C1CC1c1ccccc1` (stereo not given in full), 43.1%.
Consider `COc1cc(CNC(=O)CCCC/C=C/C(C)C)ccc1O`, for which the growth was 99.7%.
As for `CC/C=C\C/C=C\C[C@H](O)C/C=C1/C(=O)C=C[C@@H]1C/C=C\CCCC(=O)OC`, the figure is -75.9% (active); as for `Cc1ccc(Nc2nc(-c3cc(O)c(C)c(C)c3O)cs2)cc1`, 99.1%.
As for `O=c1ccc2nc(-c3ccccn3)nn(-c3ccccc3)c-2c1`, the figure is -84.7% (active).
Consider `c1ccc(-c2cc(-c3cc(-c4ccccc4)on3)no2)cc1`, for which the growth is -3.89% (active).
As for `CCCCCCCCCCCCCCCC[N+](C)(C)CCN(Cc1ccc(OC)cc1)c1ncccn1`, the figure is 45.7% and 67%.
For `COc1cc2nc3cc([N+](=O)[O-])ccc3c(NCCNCC(C)(C)O)c2cc1OC`, the growth was 6.39% (active).
As for `CCN1CCN(C(=O)[C@]23CC[C@@H](C)[C@H](C)[C@@H]2C2=CC[C@@H]4[C@@]5(C)CCC(=O)C(C)(C)[C@@H]5CC[C@@]4(C)[C@]2(C)CC3)CC1`, the figure is 9.64% (active).
As for `CC(=O)/C=C/c1ccc(N(CCO)Cc2ccc(C(C)(C)C)cc2)cc1`, the figure is 80.5%; as for `O=C(CN1C(=O)S/C(=C\C(Cl)=C\c2ccccc2)C1=O)NCCCn1ccnc1`, 5.51% (active); as for `CSc1nnc(-c2cc3c([nH]c4ccccc43)c(-c3cccc(O)c3)n2)n1-c1ccc(C)cc1`, 32.3%.
As for `Nc1[nH]nc(Nc2ccccc2)c1-c1nc2ccccc2s1`, the figure is 15.5%.
On to `C=C1C(=O)O[C@@H]2[C@H]3[C@H](COC(C)=O)[C@@H](OC(C)=O)C[C@H]3C(=C)[C@@H](O)C[C@@H]12`, for which the growth was 85.9%.
In the case of `COc1ccc(-c2cc(-c3cc(OC)c(OC)c(OC)c3)c(C#N)c(=O)n2CCCCC(=O)O)cc1` it was 91.2%; in that of `CCOc1nc(-c2ccccc2)cc2c(O)c(C(=O)N/N=C/c3ccc(N(C)C)cc3)[nH]c(=O)c12`, 102%; in that of `COc1ccc(NC(=O)Nc2ccccc2CNc2nc(Nc3ccc(OCCN4CCCC4)cc3)ncc2Cl)cc1`, -94.7% (active).
In the case of `Cn1cc(C2=C(c3cccc4ccccc34)C(=O)NC2=O)c2cc(Br)ccc21` it was 80.6%.
With `O=C1/C(=C/c2ccc(F)c(F)c2)CN(C(=O)C(Cl)Cl)C/C1=C\c1ccc(F)c(F)c1`, the growth is -100% (active).
`NS(=O)(=O)c1ccc(C(=O)N=Nc2c(O)[nH]c3c(F)cccc23)cc1`: the growth was 97.3%.
Turning to `C=CCN1C=CC(=O)[C@H](O[Si](C)(C)C(C)(C)C)[C@@H]1/C=C/c1ccccc1`, the growth is -73.1% [100 µM] (active).
Regarding `Nc1nc(Cl)nc2c1ncn2C1OC(CO)C(O)C1O` (stereo not given), the growth was 65.9% and 61.9%.
As for `COc1ccc(-c2nn3c(-c4cc(F)c(Cl)cc4Cl)nnc3s2)cc1`, the figure is 66.7%; as for `Nc1nc2ccccc2c2c(=O)c3ccc(Cl)cc3sc12`, 83.6%.
As to `CCOC(=O)CCCn1c(-c2ccccc2)cc(-c2ccccc2)c(C#N)c1=O`, the growth was 94.7%.
As for `Nc1ccc(/C=N/Nc2ccnc3c(N)cccc23)c2cccnc12`, the figure is -87.7% (active); as for `CN(C)C(=O)c1cc2cnc(Nc3ccc(-c4csc5c(=S)cc(N6CCOCC6)oc45)cc3)nc2n1C1CCCC1`, 6.64% (active).
As for `O=C(CCCCCCCCC(=O)N/N=C\c1ccccc1O)N/N=C\c1ccccc1O`, the growth was 14.7%.
As for `CCCn1nc(C(=O)N2CCCCC2)c2c1CCC(N1CCC(c3ccncc3)CC1)C2` (stereo not given), the figure is 105%; as for `Cc1nc(-n2[nH]c(=O)ccc2=O)sc1N=Nc1ccccc1`, 99.5%.
Take `Cc1ccc(Cc2cnc(NC(=O)c3cc(C)oc3C)s2)cc1`: the growth is 70.4%.
For the molecule `O=C(CN1C(=O)S/C(=C\C(Cl)=C\c2ccccc2)C1=O)NC1C=CS(=O)(=O)C1` (stereo not given), the growth was -57.5% (active).

These data come from PubChem BioAssay (NCI).
